# System: Plasmodium falciparum
# Assay: GSK_TCMDC: Inhibition of Plasmodium falciparum 3D7 in whole red blood cells, using parasite LDH activity as an index of growth. Test compounds present at 2uM
# Format: functional
row,Structure (SMILES),Inhibition [%]
1,O=C(/C=C/c1ccc(Cl)c(Cl)c1)NCCCCN1CCCN(C(=O)Nc2cc(Cl)cc(Cl)c2)CC1,97
2,Cc1ccc(F)c(CN2CCC(N3CC(c4ccccc4)(c4ccccc4)OC3=O)CC2)c1Cl,95
3,CN(C)CCNC(=O)c1ccc(-c2ccc3c(Nc4ccccc4)c(C(N)=O)cnc3c2)cc1,99
4,COc1ccc(CNCCc2cccs2)cc1-c1ccc(OC)c(S(=O)(=O)NCCN2CCCC2)c1.O=C(O)C(F)(F)F,96
5,O=C(Nc1ccc(-c2cncc(NCCCN3CCCC3)c2)cc1)c1ccccc1,94
6,CC(C)(C)c1nn(-c2ccccc2)c2[nH]c(=O)c(CNC3CCCC3)cc12,100
7,O=C(/C=C/c1cccc(OC(F)(F)F)c1)NCCCCCN1CCC(c2c[nH]c3ccccc23)CC1,93
8,O=C(Nc1ccc(N2CCC(Nc3ccccn3)CC2)cc1)c1cnc(Cl)c(Cl)c1.O=C(O)C(F)(F)F,83
9,c1ccc(Oc2ccc(Nc3ccnc4cc(-c5ccc(CNCCN6CCOCC6)o5)ccc34)cc2)cc1,99
10,COC(=O)C(C)NCC(=O)c1ccccc1.Cl (stereo not given),97
11,CCOC(=O)NC1=NC(=N)N(OCc2ccc(Cl)c(Cl)c2)C(C)(C)N1,96
12,CCCCCCNC(=O)C1Cc2c([nH]c3ccc(C)cc23)C2(CCN(CCc3ccccc3)CC2)N1 (stereo not given),85
13,CC1C(c2cccc(Cl)c2)OCC(C)(C)N1C(=O)CCN1CCCCC1.Cl (stereo not given),88
14,COc1cc(C2CCN(CCCCNC(=O)c3ccc(NC(=O)c4cc(C(F)(F)F)cc(C(F)(F)F)c4)cc3)CC2)ccc1OC(C)C,100
15,COCCCNC(=O)C1CCN(C(c2ccc(Cl)cc2)c2ccc(Cl)cc2)CC1,91
16,CC(C)CC(=O)N1CCNC[C@@H]1C(=O)NCc1ccc(Cl)c(Cl)c1.O=C(O)C(F)(F)F,99
17,O=C(N[C@@H](Cc1ccccc1)C(=O)NCCN1CCCCC1)c1ccc(O)c(-c2cccc(C(F)(F)F)c2)c1,92
18,Cn1nccc1C(=O)NCCNCc1ccc(-c2ccc(-c3nc4cc(C(F)(F)F)ccc4[nH]3)cc2)cc1.O=C(O)C(F)(F)F,100
19,Cc1ccc2c(c1[N+](=O)[O-])N=NCC2Oc1ccccc1 (stereo not given),91
20,Cl.O=c1nc(NCCCNCc2cc3c(Cl)cc(Cl)cc3[nH]2)[nH]c2ccccc12,91

row,Structure (SMILES),Inhibition [%]
1,N#Cc1cccc(CN2CCCN(Cc3cccc(C(=O)Nc4ccc(Cl)cc4)c3)CC2)c1.O=C(O)C(F)(F)F,82
2,CCOc1ccc2[nH]c(C)cc(=NN=Cc3ccccc3F)c2c1,100
3,COc1ccc(NC(=O)/C=C/c2ccccc2Cl)cc1OCCN1CCC(N2CCN(C)CC2)CC1,100
4,CCN1CCCC(Nc2ccnc3cc4ccccc4cc23)C1 (stereo not given),100
5,Cc1cccc2nc(-c3ccc(-c4ccc(NC(=O)C(C)CN(C)C)cc4)cc3)[nH]c12 (stereo not given),99
6,CS(=O)(=O)CCCNCc1ccc(-c2cc3c(Nc4ccc(OCc5ccccc5)cc4)ncnc3cn2)o1,87
7,CCOc1ccc(Cc2c(C)nc3nc(N)nc(N)c3c2C)cc1.Cl,91
8,Cc1cc(CNCC2CCC(CNCCCc3ccccc3)CC2)ccc1O (stereo not given),100
9,CCNc1cc(C(=O)N[C@@H](Cc2ccccc2)[C@H](O)CNC(C)(C)Cc2ccccc2)cc(N2CCCC2=O)c1.O=CO,99
10,Br.CCCCCCn1c2c(c(=N)c3c1CCC3)CCC2,97
11,CC(C)CCn1c(Sc2ccc(C#N)c([N+](=O)[O-])c2)nnc1-c1ccccc1Cl,93
12,O=C(Cc1ccc(NC(=O)c2ccc(O)c(-c3ccc(Cl)c(Cl)c3)c2)cc1)NCCc1ccc(Cl)c(Cl)c1,99
13,O=C(Nc1cccc(-c2nn3ccccc3c2-c2ccnc(Nc3cccc(-c4cnco4)c3)n2)c1)C1CCCCC1,95
14,CCOc1ccccc1N1CCN(CCCNC(=O)/C(=C/C=C/c2cc3cc(Cl)c(Cl)cc3[nH]2)OC)CC1,98
15,CCN(CC)CCN(Cc1ccc(-c2ccc(C(F)(F)F)cc2)cc1)C(=O)Cn1c(CCc2ccc(F)c(F)c2F)nc(=O)c2ccccc21.O=C(O)C(O)C(O)C(=O)O,97
16,CN(c1ccc2c(c1)nc(NCc1ccccc1)n2C)c1ccnc(Nc2ccc(CS(C)(=O)=O)cc2)n1.Cl,94
17,COc1cc2s/c(=N\C(=O)c3cccc([N+](=O)[O-])c3)n(C)c2cc1OC,92
18,NCCc1cccc(-c2cnc3[nH]cc(-c4ccc(C(=O)O)cc4)c3c2)c1.O=C(O)C(F)(F)F,99
19,Cc1cccc2nc(-c3cccc(-c4ccc(CNCc5cnn(-c6ccccc6)n5)cc4)c3)[nH]c12.O=C(O)C(F)(F)F,100
20,COc1ccc2nccc([C@@H](O)CN3CCC(NC(=O)c4ccc(CN5CCN(c6cccc(C)c6)CC5C)cc4)CC3)c2c1 (stereo not given in full),97
